Test results: PubChem BioAssay (Tox21)
Results filed as inconclusive are left out. A number with no mark means an inactive call. Calls follow the shape of the full dose curve.

Each compound was assayed against Thyrotropin receptor (Homo sapiens) (UniProt P16473) (assay: qHTS assay to identify small molecule antagonists of the thyroid stimulating hormone receptor (TSHR) signaling pathway (AID 1259385; also: nearly all actives have a fitted effect of over 20% in size)). Conditions: TSHR-HEK293 cAMP HTRF, TSH-stimulated antagonist mode; series mostly up to 92.4 µM; activity change, negative = inhibition: at the top concentration.
Text: U.S. Tox21 Program National Center for Advancing Translational Sciences [NCATS] NIH Chemical Genomics Center [NCGC] U.S. Environmental Protection Agency [EPA] National Institutes of Environmental Health Sciences [NIEHS] National Toxicology Program [NTP] U.S. Food and Drug Administration [FDA] Tox21 Assay Overview: TSHR is the receptor for thyrotropin (thyroid stimulating hormone or TSH), a member of the glycoprotein hormone family. TSH is released by the anterior pituitary gland and is the main regulator of thyroid gland growth and development. Upon binding circulating thyrotropin, a G-protein signal cascade activates adenylyl cyclase and […] cAMP concentration is increased. cAMP is a key second messenger involved extensively in cellular signal transduction pathways associated with the majority of G-protein coupled receptors (GPCRs). The activation of these GPCRs by neurotransmitters, lipids, nucleotides, peptides and hormones results in the activation or the inhibition of plasma membrane-bound adenylate cyclase through heterotrimeric G-proteins. A cell-based TSHR assay can be used to screen chemical compounds that modulate TSHR either in agonist or antagonist mode.
Tox21 Assay Protocol Summary: TSHR-Hek293 cells were dispensed at 800 cells/4uL/well in 1536-well white plates using a Multidrop dispenser. After the assay plates were incubated at a 37C/5% CO2 incubator for 18 hrs, 23 nL of compounds dissolved in DMSO, positive controls or DMSO only was transferred to the assay plate by a pin tool, followed by 1 ul medium containing Ro20-1724. For the antagonist mode screening, 1 uL of TSH was added on the top of the cell/compound mixtures to achieve a final agonist concentration of 1.5 ng/mL. After 30 min of incubation at room temperature, 2.5 ul/well of cAMP-d2 and 2.5 ul/well of anti-cAMP-cryptate were added respectively into the assay plates using a Flying Reagent Dispenser. The plates were incubated at room temperature for 1 hr. The fluorescence intensity in the plates was measured using an Envision plate reader. Each test compound was measured at 15 concentrations and in triplicates.
% is scaled to controls: 0 for no effect and ±100 for the full control effect.

Sequence of Thyrotropin receptor (Homo sapiens) (P16473 whole entry, looked up): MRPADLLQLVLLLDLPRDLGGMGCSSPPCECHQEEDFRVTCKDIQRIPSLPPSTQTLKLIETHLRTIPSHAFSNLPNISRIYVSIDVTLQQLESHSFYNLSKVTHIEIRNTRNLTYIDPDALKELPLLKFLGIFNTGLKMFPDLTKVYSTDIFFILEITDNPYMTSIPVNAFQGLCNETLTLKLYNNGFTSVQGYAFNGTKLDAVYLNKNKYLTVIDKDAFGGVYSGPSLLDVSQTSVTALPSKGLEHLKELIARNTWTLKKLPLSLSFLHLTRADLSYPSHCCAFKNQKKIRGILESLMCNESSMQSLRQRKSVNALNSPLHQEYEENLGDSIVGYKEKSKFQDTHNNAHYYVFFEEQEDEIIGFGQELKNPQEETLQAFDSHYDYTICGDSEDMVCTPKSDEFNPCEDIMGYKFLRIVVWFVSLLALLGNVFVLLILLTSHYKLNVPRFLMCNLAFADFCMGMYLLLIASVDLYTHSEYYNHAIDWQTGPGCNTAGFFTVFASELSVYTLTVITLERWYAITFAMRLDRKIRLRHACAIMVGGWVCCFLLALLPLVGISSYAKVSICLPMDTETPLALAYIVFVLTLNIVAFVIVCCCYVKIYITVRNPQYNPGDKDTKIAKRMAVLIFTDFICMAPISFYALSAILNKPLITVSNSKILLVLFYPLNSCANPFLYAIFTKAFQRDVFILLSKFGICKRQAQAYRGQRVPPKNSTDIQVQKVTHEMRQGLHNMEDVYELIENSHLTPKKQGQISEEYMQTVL

| Structure (SMILES) | activity change, negative = inhibition |
| --- | --- |
| C=C(C)C(=O)OCCCCCCOC(=O)C(=C)C | -9.24% |
| COc1ccc(NS(=O)(=O)c2ccc(N)cc2)nn1 | 0.747% [at 42.5 µM] |
| FC(F)(F)/C(=N\OCC1OCCO1)c1ccc(Cl)cc1 | -9.87% |
| CO/N=C(/C(=O)N[C@@H]1C(=O)N2C(C(=O)O)=C(Cn3nnc(C)n3)CS[C@H]12)c1csc(N)n1 | 0.281% [at 42.5 µM] |
| CC(=O)OC(C)(C)Cc1ccccc1 | -2.54% |
| N#CCCOCCOCCC#N | 0.322% |
| c1ccc(CNc2ncnc3nc[nH]c23)cc1 | 0.543% |
| O=c1[nH]c(=O)c2ccccc2o1 | 3.71% [at 42.5 µM] |
| CC(=O)N1CCN(c2ccc(O)cc2)CC1 | 4.84% [at 42.5 µM] |
| CC(C)C(=O)c1ccccc1 | 3.4% |
| O=c1cc(O)c(Cl)c[nH]1 | 4.54% [at 42.5 µM] |
| CCCCCCCCOC(C)=O | 1.75% |
| CC(C)COC(=O)CCCCC(=O)OCC(C)C | -6.86% |
| NS(=O)(=O)c1ccc(Cl)c(S(N)(=O)=O)c1 | 4.87% [at 42.5 µM] |
| CC1=CC[C@H](CC=O)C1(C)C | 9.87% |
| Nc1ccc(S(=O)(=O)Nc2ccccn2)cc1 | 4.46% [at 42.5 µM] |
| CC(=O)OC(C)c1ccccc1 (stereo not given) | -0.218% |
| CCCCCCCCCOCC1CO1 (stereo not given) | -3.67% |
| O=S(=O)(O)SSS(=O)(=O)O | 0.752% |
| CCCCCCCCCCCCOC(C)=O | -0.828% |

| Structure (SMILES) | activity change, negative = inhibition |
| --- | --- |
| COC(OC)C(C)c1ccccc1 (stereo not given) | 4.43% |
| O=C1OC(=O)c2cc(Oc3ccc4c(c3)C(=O)OC4=O)ccc21 | -0.816% |
| NC(=O)NNC(N)=O | 4.67% |
| CCOC(=O)CC#N | 4.94% |
| CNC(=O)C(c1ccccc1)c1ccccc1 | 5.39% |
| CCCCC(CC)CNC(=O)CC(C)OC(=O)CCC(=O)O (stereo not given) | -3.35% [at 42.5 µM] |
| CC(=O)c1ccc2c(c1)CCCC2 | 1.39% |
| NC(=O)NC(=O)Cc1ccccc1 | 1.5% [at 42.5 µM] |
| C1=CCC(c2ccccc2)CC1 (stereo not given) | -3.92% |
| OCCCCCCCl | -5.95% |
| OC[C@@H](O)[C@H](O)[C@@H](O)[C@@H](O)CO | -0.0785% |
| Cc1nc2n(c(=O)c1CCN1CCC(C(=O)c3ccc(F)cc3)CC1)CCS2 | 4.04% [at 42.5 µM] |
| CC(C)CCC(=O)CCC(C)C | -0.206% |
| O=C(Oc1ccccc1C(=O)O)c1ccccc1O | 2.83% [at 42.5 µM] |
| CCCCCCCCCCCCCCCC(=O)NCCO | -0.534% [at 42.5 µM] |
| C=CCOc1c(Br)cc(C(C)(C)c2cc(Br)c(OCC=C)c(Br)c2)cc1Br | 1.39% [at 42.5 µM] |
| O=C(O)Cc1cccc(-c2cc(CCCCCCc3ccc(O[C@H]4O[C@H](CO)[C@@H](O)[C@H](O)[C@@H]4O)c(-c4cccc(CC(=O)O)c4)c3)ccc2O[C@H]2O[C@H](CO)[C@@H](O)[C@H](O)[C@@H]2O)c1 | -1.92% [at 0.349 µM] |
| O=CN1CCOCC1 | 1.6% |
| CCCCCCCCCCCCC | -0.263% |
| O=C(COCCOCCOCC(=O)Nc1c(I)cc(I)c(C(=O)O)c1I)Nc1c(I)cc(I)c(C(=O)O)c1I | 0.11% [at 42.5 µM] |
